Results taken from PubChem BioAssay (NCI).
About 79,000 compounds went through this panel and 15% of them were active in at least one assay; those are over-represented in the sample as a whole. A number with no mark means an inactive call. Calls of active or inactive are those of the source. Cut-off read from the data, not from the text of the source: active = growth inhibition above about 70%; inactive = the rest. Where a SMILES comes first, the peptide text is derived from it. The star is where a group is joined. Boc = CC(C)(C)OC(=O)*; OBn = c1ccc(CO*)cc1; Bn = c1ccc(C*)cc1

Key:
[1] = NCI Yeast Anticancer Drug Screen. Data for the rad50 strain (AID 155);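 note: 0% = growth of vehicle-only cultures of the same strain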; conditions: S. cerevisiae rad50 strain growth inhibition, hits give high values
Method in brief: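 Inhibition values express reduced yeast growth in compound-treated cultures relative to vehicle-treated controls.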

[2] = NCI Yeast Anticancer Drug Screen. Data for the mec2-1 strain (AID 157); conditions: S. cerevisiae mec2-1 strain, hits give high values
Method in brief: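 Growth inhibition is read against vehicle-treated controls after compound exposure of the mec2-1 yeast strain, which is defective in DNA damage repair or cell cycle control.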

[3] = NCI Yeast Anticancer Drug Screen. Data for the sgs1 mgt1 strain (AID 161);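 note: 0% = growth of cultures given vehicle only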; conditions: S. cerevisiae sgs1 mgt1 strain, hits give high values
Method in brief: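 This yeast growth screen uses a strain with defined DNA-repair lesions; compound-treated growth is compared with vehicle-treated growth.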

[4] = NCI Yeast Anticancer Drug Screen. Data for the cln2 rad14 strain (AID 165);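 note: 0% = growth equal to vehicle treated cultures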; conditions: S. cerevisiae cln2 rad14 strain, hits give high values
Method in brief: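 Growth inhibition, relative to vehicle-treated controls, is the read-out. The test organism is a yeast strain with defined genetic alterations, cln2 rad14.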

[5] = NCI Yeast Anticancer Drug Screen. Data for the bub3 strain (AID 167); conditions: S. cerevisiae bub3 mutant strain, hits give high values
Method in brief: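 Steps: expose the mutant yeast strain to compound; grow alongside vehicle-treated cultures; measure growth; express inhibition against the vehicle cultures.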

[6] = NCI Yeast Anticancer Drug Screen. Data for the mlh1 rad18 strain (AID 175); conditions: S. cerevisiae mlh1 rad18 strain growth inhibition, hits give high values
Method in brief: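 Cells of a genetically altered yeast strain, deficient in DNA damage repair, were treated with compound. Their growth was then compared with that of vehicle-treated cultures to give inhibition.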

[7] = at 5.0 µM (retest, dose inferred, filed as 0.5)
[8] = at 50.0 µM (retest, dose inferred, filed as 5.0)

| Compound | growth inhibition [1, 7] | growth inhibition [1, 8] | growth inhibition ([1]; at 50.0 µM) | growth inhibition [2, 7] | growth inhibition [2, 8] | growth inhibition ([2]; at 50.0 µM) | growth inhibition [3, 7] | growth inhibition [3, 8] | growth inhibition ([3]; at 50.0 µM) | growth inhibition [4, 7] | growth inhibition [4, 8] | growth inhibition ([4]; at 50.0 µM) | growth inhibition [5, 7] | growth inhibition [5, 8] | growth inhibition ([5]; at 50.0 µM) | growth inhibition [6, 7] | growth inhibition [6, 8] | growth inhibition ([6]; at 50.0 µM) |
| --- | --- | --- | --- | --- | --- | --- | --- | --- | --- | --- | --- | --- | --- | --- | --- | --- | --- | --- |
| CCC(CCCN(CC)CCc1ccccc1)OC(=O)c1cc(OC)c(OC)c(OC)c1 (stereo not given) | 5% | 17% | 22.4% | -10% | 6% | 27.2% | -1% | 30% | 37.8% | 2% | 0% | 35.6% | 4% | 18% | 4% | 5% | 10% | 54.5% |
| COc1ccc(C2C3=C(CCCC3=O)Oc3cc4c(cc32)OCO4)cc1 (stereo not given) | 2% | 68% | 98% (active) | 5% | 76% (active) | 96.7% (active) | -6% | 64% | 97.3% (active) | 22% | 67% | 96.3% (active) | -2% | 79% (active) | 95.9% (active) | 0% | 91% (active) | 98.2% (active) |
| COC(=O)c1[nH]c(=O)c(C#N)c(C(=O)OC)c1C(=O)c1ccc2ccccc2c1 | -1% | 31% | 80.8% (active) | -2% | 20% | 10.9% | -1% | 25% | 67.6% | 7% | 32% | 20.3% | 7% | 41% | 24.6% | 12% | 44% | 80.8% (active) |
| CC(=O)/C=C1\C(=O)Nc2ccccc21 | 20% | 97% (active) | 85.1% (active) | 10% | 100% (active) | 91.6% (active) | 16% | 92% (active) | 91.7% (active) | 26% | 95% (active) | 32.9% | 12% | 99% (active) | 87.7% (active) | 14% | 99% (active) | 78.7% (active) |
| COC(=O)c1nc(=S)[nH]c(C(=O)OC)c1C(=O)c1ccc2ccccc2c1 | 26% | 96% (active) | 94.5% (active) | 9% | 97% (active) | 71.5% (active) | 0% | 97% (active) | 93.3% (active) | 8% | 96% (active) | 25.8% | 13% | 98% (active) | 71.1% (active) | 16% | 98% (active) | 94.5% (active) |
| CCOC(=N)CCCSSc1ccc(N=[N+]=[N-])cc1 | 15% | 99% (active) | 98.7% (active) | -15% | 99% (active) | 99.2% (active) | -5% | 97% (active) | 99% (active) | -7% | 97% (active) | 98.5% (active) | -7% | 99% (active) | 98.8% (active) | -3% | 99% (active) | 99.2% (active) |
| CN(C)CCC(/C=C/c1ccccc1)=N\Nc1ccc(Cl)c(Cl)c1 | 98% (active) | 96% (active) | 99.7% (active) | 99% (active) | 98% (active) | 99.6% (active) | 99% (active) | 98% (active) | 99.5% (active) | 75% (active) | 95% (active) | 98% (active) | 95% (active) | 97% (active) | 99.3% (active) | 98% (active) | 97% (active) | 99.5% (active) |
| N#Cc1ccc([N+](=O)[O-])o1 | 11% | 97% (active) | 96.2% (active) | 1% | 98% (active) | 99% (active) | 9% | 93% (active) | 96.2% (active) | 8% | 59% | 62.8% | 7% | 92% (active) | 97.7% (active) | 15% | 99% (active) | 97.9% (active) |
| CC(C)CC(NC(=O)C(Cc1ccccc1)NC(=O)C(COCc1ccccc1)NC(=O)OC(C)(C)C)C(=O)OCc1ccccc1 (stereo not drawn) (Boc-Ser(Bn)-Phe-Leu-OBn; configuration not given here) | 16% | 13% | 16.8% | 22% | 15% | 2.6% | -15% | -29% | 17.2% | -3% | 7% | 16.2% | -4% | -7% | 25.4% | 26% | 15% | 24.3% |
| Cc1ccc(S(=O)(=O)n2c3c(c4ccccc42)CCN2C(=O)C(S(=O)(=O)c4ccccc4)=CCC32)cc1 (stereo not given) | 65% | 97% (active) | 94.6% (active) | 71% (active) | 98% (active) | 95.7% (active) | 74% (active) | 98% (active) | 97.5% (active) | 71% (active) | 98% (active) | 97.9% (active) | 29% | 97% (active) | 97.5% (active) | 78% (active) | 97% (active) | 95.8% (active) |
